# Rows were chosen to be rich in hits. Some 1.4% of all compounds tested hit in one or more screens of this group.
# TrxR1 substrate = qHTS Assay for Substrates of Mammalian Selenoprotein Thioredoxin Reductase 1 (TrxR1): qHTS | Thioredoxin reductase 1, cytoplasmic (Rattus norvegicus), O89049 | purified TrxR1 substrate turnover, NADPH consumption readout | Potency, µM (doses to about 114 µM), for inactives: top-dose activity change, negative = substrate turnover | hit rate 0.01% among 390,000 | AID 588456, 2011; further: potency means the concentration at half of the fitted maximal effect; on the % scale 0 is the no-effect control and ±100 the full control effect; nearly all actives have a fitted effect of over 50% in size
# Target sequence (O89049 whole entry, looked up): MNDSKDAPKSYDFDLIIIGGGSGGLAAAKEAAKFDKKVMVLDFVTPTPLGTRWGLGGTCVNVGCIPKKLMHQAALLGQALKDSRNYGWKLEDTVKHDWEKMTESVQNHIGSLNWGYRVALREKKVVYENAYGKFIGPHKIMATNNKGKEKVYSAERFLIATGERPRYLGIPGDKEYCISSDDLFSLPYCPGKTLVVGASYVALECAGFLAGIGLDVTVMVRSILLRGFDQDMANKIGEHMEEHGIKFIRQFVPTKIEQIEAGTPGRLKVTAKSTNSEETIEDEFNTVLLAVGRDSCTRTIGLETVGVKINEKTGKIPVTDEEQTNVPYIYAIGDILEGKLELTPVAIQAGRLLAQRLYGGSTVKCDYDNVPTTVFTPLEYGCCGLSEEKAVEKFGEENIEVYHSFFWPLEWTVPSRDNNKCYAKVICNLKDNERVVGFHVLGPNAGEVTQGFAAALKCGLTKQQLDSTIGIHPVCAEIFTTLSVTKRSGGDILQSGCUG
#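 Rat TrxR1, dispensed at 90 nM, was prereduced with 400 uM NADPH (final) for 5 min at ~22 deg C, then incubated with compound 15 min before 400 uM selenite. A first-read NADPH fluorescence drop versus no-compound background flagged substrates.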
# N370S GC = qHTS Assay for Inhibitors and Activators of N370S glucocerebrosidase as a Potential Chaperone Treatment of Gaucher Disease. N370S GC spleen homogenate, 4MU-glucoside fluorescence. Potency, µM (series often up to 59.4 µM), inactives show top-dose activity change, negative = inhibition, actives largely listed as inhibitors. hit rate 0.092% among 330,000. AID 2101, 2009;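 further: potency means the concentration at half of the fitted maximal effect; 0% = full enzyme activity and -100% = no enzyme basal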
# A-T KAP1 phos = qHTS Assay for Identifying a Potential Treatment of Ataxia-Telangiectasia | F2112 A-T fibroblasts, KAP-1 phosphorylation AlphaLISA; neocarzinostatin DNA damage 30 min before lysis | Potency, µM (titrated, usually from 57.5 µM), for the others: at the highest dose activation, most hits filed as activators | hit rate 0.19% among 320,000 | AID 485349, 2010; further: potency means the concentration at half of the fitted maximal effect; % of control where 0% means no effect; nearly all actives have a fitted effect of over 45% in size
#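 ATM-like activity read as KAP-1 phosphorylation via AlphaLISA donor/acceptor antibody pairs after lysis and 6 hr at 25C. Cells were ATM-null patient fibroblasts (F2112, hTERT), dosed 60 min, then exposed to the DSB inducer NCS for 30 min.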
# TrxR1 inh = qHTS Assay for Inhibitors of Mammalian Selenoprotein Thioredoxin Reductase 1 (TrxR1): qHTS | Thioredoxin reductase 1, cytoplasmic (Rattus norvegicus), O89049 | recombinant rTrxR1, NADPH fluorescence consumption, selenite substrate | Potency, µM (series often up to 114 µM), without a hit: at the top dose activity change, negative = inhibition, hits mostly inhibitors | hit rate 1% among 390,000 | AID 588453, 2011; further: potency means the concentration at half of the fitted maximal effect; on the % scale 0 is the no-effect control and ±100 the full control effect; nearly all actives have a fitted effect of over 65% in size
#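 Rat TrxR1 (90 nM in the dispensed reagent) was pre-reduced with 400 uM NADPH for 5 min at room temperature, then incubated with compound for 15 min. After 400 uM selenite was added, NADPH fluorescence (Ex 340/Em 450 nm) was followed for 8 min.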
# Pin1 inhibitor = qHTS Assay to Find Inhibitors of Pin1. Peptidyl-prolyl cis-trans isomerase NIMA-interacting 1 (Homo sapiens), Q13526. Pin1 FP peptide displacement, HiFluor488, 10 min. Potency, µM (doses to about 115 µM), without a hit: at the highest dose activity, negative = inhibition, hits mostly inhibitors. hit rate 0.009% among 390,000. AID 504891, 2011; active means well fitted inhibition curve with a large enough effect in the polarisation, with a control signal flat, not every such curve was filed as active; inconclusive means small, poorly fitted or top-dose-only effect, or effect the other way, or a change in a side signal; inactive means no such curve, though single readings can be large or run the other way; the % refers to the polarisation; further: potency means the concentration at half of the fitted maximal effect; on the % scale 0 is the no-effect control and ±100 the full control effect
# pAkt inh = HTS Assay for Inhibitors of Akt Phophorylation: Primary Screen | activity change, % for hits at 50 µM | Neuro2A IGF-stimulated pAkt S473 HTRF, 20 min; active compounds read low | hit rate 0.32% among 360,000; in the data active means activity change below about -80%; inconclusive means mostly about -51% to -80%; further: on the % scale 0 is the no-effect control and ±100 the full control effect
#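 Neuro2A cells in DMEM with 0.5% FBS, overnight at 37 deg C, given compound at single 50 µM final, then IGF (6 nM final) for 20 min at 37 deg C. Lysed; phospho-Akt Ser473 by HTRF after 24 h, 665/615 ratio.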
# An asterisk follows results filed as active; i = inactive; ? = inconclusive; . = no result shown; ! = not active in a repeat; [ ] = dose if it differs, or a comment. Unless noted, the call rests on the fitted dose curve; in most records, active means well fitted curve in the direction sought with a large enough effect; inconclusive means small, poorly fitted or top-dose-only effect, or another doubt; inactive means no such curve, though single readings can be large; an effect the other way counts as inactive or inconclusive.
SMILES,TrxR1 substrate,N370S GC,A-T KAP1 phos,TrxR1 inh,Pin1 inhibitor,pAkt inh
Cc1ccccc1C(=O)NNC(=O)/C=C\C(=O)O,0%,19%,6%,7.1µM*,-1%,i
Cc1ccc2c(c1)c1c3n2CCN(C(=O)CCl)C3CCC1 (stereo not given),10%,-1%,6%,7.9µM*,?,i
C/C=C\C=C/C(=O)Nc1cccc(C2=NOC3(C2)C[C@@H](C(N)=O)N(C(=O)/C=C/C=C\C)C3)c1 (stereo not given in full),12%[57.1 µM],10%,?,7.1µM*,-11%,i
COC(=O)c1ccc(=O)c2nc3/c(=C/O)c(O)cc(=O)c3[nH]c12,-17%,-1%,-9%,56µM*,7.1µM*,i
Ic1ccc(Nc2nc(NCCN3CCOCC3)nc(N3CCCC3)n2)cc1,-6%,.,.,-9%,.,.
COc1ccccc1C(CCN(Cc1cccs1)C(C)=O)c1ccco1 (stereo not given),-2%,0%,3%,45µM*,-8%,i
O=C(Nc1ccc2c(c1)CCC2)c1ccc(Br)o1,-9%,20%,2%,0%,-5%,-114%*
CC(/C=C/c1ccco1)=N/NC(=O)Cc1cccs1,-13%,-2%,0%,40µM*,-6%,i
NC(CCC(=O)NC(CCSC(CC(=O)O)C(=O)O)C(=O)NCC(=O)O)C(=O)O (stereo not given),.,7%,.,.,.,.
Fc1ccc(CNc2nc(-c3ccccc3)nc3ccccc23)cc1,1%[57.1 µM],14µM*,3%,2%[57.1 µM],1%,i
Cc1ccc(NS(=O)(=O)c2ccc3c(c2)N(C)C(=O)CO3)cc1C,.,.,.,.,4%,.
N#CC1=C(N)C(C#N)(C#N)C(c2ccc[nH]2)C2CCCC=C12 (stereo not given),6%,-22%,10%,11µM*,?,i
Cc1ccccc1Cn1cc(S(=O)(=O)c2ccc(Cl)cc2)c(=O)c2cc3c(cc21)OCO3,4%,.,.,21%,-5%,.
Cc1ccc(NS(=O)(=O)c2cc3c(cc2-c2ccccc2)NC(=O)CO3)cc1C,.,.,.,.,23%,.
CCCCn1c(=O)[nH]c(=O)c2c1nc(Cn1ncc(Cl)c(Cl)c1=O)n2CCC,11%,?,2%,50µM*,?,i
COC1=CC(=O)C(OC)=C(OC)C1=O,-9%,.,.,50µM*,-6%,i
O=C(OCc1ccccc1)c1ccc(Br)o1,-7%,5%,-2%,10%,-3%,-107%*
CNC(=O)c1sc2ncccc2c1-n1cccc1,2%[57.1 µM],.,.,7%[57.1 µM],2%,.
O=C(N/N=C1\C(=O)c2cccc3cccc1c23)c1ccc(O)cc1,-6%,-1%,-3%,17%[57.1 µM],?,i
CCCCS/C(N)=N/N=C/c1ccccc1O,-6%[57.1 µM],0%,-1%,5%[57.1 µM],-1%,-111%*
Cn1c2cc(S(C)=O)sc2c2cnn(Cc3ccccc3F)c(=O)c21 (stereo not given),.,.,.,.,-9%,.
COc1cccc(N(C(=O)CCl)C(C(=O)NCCc2ccccc2)c2cccs2)c1 (stereo not given),1%,0%,11%,14µM*,-2%,i
O=C(NNC1CC(=O)N(c2ccc(Br)cc2)C1=O)c1cccs1 (stereo not given),-1%,-6%,-6%,-15%,-2%,i
Cc1ccc(C)c(C(=O)C[n+]2cccc(Br)c2)c1,-7%,.,.,-34%,.,.

# Screens deposited in PubChem by National Center for Advancing Translational Sciences (NCATS).
